# Reference: PubChem BioAssay (NCI)
# This is part of a sample that, as a whole, favours compounds with a hit. Of some 79,000 tested, about 15% had one in any assay. Values without a mark were called inactive. Activity calls are given as the source filed them. No stated cut-off is given here; in the data, active means growth inhibition above about 70%; inactive means the rest.
# Test: NCI Yeast Anticancer Drug Screen. Data for the bub3 strain (AID 167)
# Details: S. cerevisiae bub3 mutant strain, at 50.0 µM, stronger effect = higher value
# Procedure, shortened: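 Steps: expose the mutant yeast strain to compound; grow alongside vehicle-treated cultures; measure growth; express inhibition against the vehicle cultures.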
row,SMILES,growth inhibition
1,CCN(CC)CC(O)c1cccc2cc(Cl)ccc12 (stereo not given),-2.55%
2,C[C@@H]1CCC[C@H]1C(N)C(=O)O (stereo not given in full),-18.1%
3,CC1C(=O)CCC2CCCCC21 (stereo not given),12.2%
4,O=C(c1ccccc1)[n+]1ccc2ccccc2c1,-6.25%
5,CC(=O)CC(=O)C(C)C.[Cu+2],-21.5%
6,CC(COc1ccccc1)N(CCCl)Cc1ccccc1 (stereo not given),38%
7,CCC1(CC)OC(=O)C(=O)N1N(C)C,-10.9%
8,O=C(O)/C=C/C(=O)Nc1ccc2c(c1)C(O)c1ccccc1-2 (stereo not given),-7.2%
9,O=C(/C=C/c1cccs1)c1ccc(Cl)s1,-6.5%
10,Nc1cc(N)nc(S(=O)(=O)O)n1,3.6%
11,Cc1ccc(-c2nnc(NC(=O)Nc3ccc(Cl)cc3)o2)cc1,-13.5%
12,O=C(O)c1ccc(-c2nn[nH]n2)cc1,-18.9%
13,Cc1ccc2nc(C(O)C(O)C(O)CO)[nH]c2c1 (stereo not given),-25.7%
14,CC(C)=CCC/C(C)=C/CO,-47.8%
15,CCO/C=C1/N=C(c2ccccc2Cl)OC1=O,-17.1%
16,CN(C)CCN=C1Nc2ccccc2C(=O)N2CSCC12 (stereo not given),-15.3%
17,CC1(C)NC(c2ccccc2)c2ccsc2-n2cccc21 (stereo not given),-9.85%
18,CN1CCC/C1=N\c1ncn[nH]1,-8.5%
19,O=C1C(=O)C([n+]2cccc3ccccc32)=C([O-])C2=C1C1c3ccccc3C2c2ccccc21,91% (active)
20,O=c1[nH]c(=O)n(C2CC(O)C(CO)O2)cc1/C=C/Br (stereo not given),7.35%
